# An excerpt weighted towards active compounds, which were near 7.8% of everything screened.
# Vaccinia mCherry: vaccinia inhibition (mCherry reporter) | Potency, µM (doses to about 36.5 µM), actives largely listed as inhibitors | Vaccinia virus mCherry reporter infection, fluorescence | actives 0.63% (n = 310,000); calls by dose curve; tested in A549 cells; further: nearly all actives have a fitted effect of over 35% in size
# MARV entry inh: Marburg virus entry inhibition | Marburg virus pseudotyped entry inhibition, cell reporter | Potency, µM (top dose mostly 37.8 µM), hits mostly inhibitors | actives 1.8% (n = 300,000) | AID 540276; calls by dose curve; tested in HEK293 cells
# HCV inh: HCV inhibition; Huh7.5.1 HCVcc-Cre infection, luciferase reporter, 44 h; Potency, µM (top dose mostly 41.8 µM), hits mostly inhibitors; actives 3.4% (n = 340,000); active means well fitted inhibition curve with a large enough effect; inconclusive means small, poorly fitted or top-dose-only effect, or another doubt; inactive means no such curve, though single readings can be large or run the other way
#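 Infectious HCV cell culture screen: compound-treated cells (1,000/well, pre-plated 4 h) are infected with HCVcc-Cre at roughly 0.5 moi and grown 44 h. Infection is quantified by luciferase signal after 15 min substrate incubation at room temperature.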
# Vaccinia Venus: vaccinia inhibition (Venus reporter). Potency, µM (series often up to 36.5 µM), most hits filed as inhibitors. AID 720580. actives 0.46% (n = 330,000). Vaccinia virus Venus reporter expression, fluorescence; calls by dose curve; tested in A549 cells; further: nearly all actives have a fitted effect of over 30% in size
# Lassa entry inh: blocks Lassa virus binding to or entry into cells; Lassa virus pseudotype entry inhibition, cell reporter; actives 1.2% (n = 300,000); Potency, µM (doses to about 37.9 µM), actives largely listed as inhibitors; calls by dose curve; tested in HEK293 cells; further: nearly all actives have a fitted effect of over 50% in size
# HCMV antiviral: inhibitors of human cytomegalovirus | HFF cells, HCMV-luciferase reporter, 72 h; hits give low values | activity change, negative = inhibition, % at 57.5 µM | actives 4.5% (n = 410,000) | AID 1259415; in the data active means activity change below about -60%; inconclusive means no clear call, values can overlap the other calls; inactive means above about -39%
#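 HFF cells seeded 16 h at 37C, treated with compounds, infected with luciferase-reporter HCMV at MOI 1 PFU/cell; luciferase read at 72 h post infection, normalized to buffer-only and Salinomycin controls.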
# Numbers stand for hits; i = inactive; ? = inconclusive; nt = not tested or not shown.
SMILES,Vaccinia mCherry,MARV entry inh,HCV inh,Vaccinia Venus,Lassa entry inh,HCMV antiviral
Cc1cccc(CCNC(=O)C2CCCN(S(=O)(=O)c3ccc4c(c3)oc(=O)n4C)C2)c1 (centres undefined),i,i,nt,i,i,i
COc1cc(=O)n2c(c1C(=O)N(C)Cc1cscn1)CCN(Cc1c(C)[nH]c3ccccc13)CC2,i,nt,nt,i,nt,nt
Cc1ccc(Cn2c(CN3CCN(c4cccc(Cl)c4)CC3)nc3c2c(=O)n(C)c(=O)n3C)cc1,i,i,nt,i,i,i
Cc1ccc(NC(=O)C2CCCN(c3ncnc4onc(C)c34)C2)c(Cl)c1 (centres undefined),?,nt,nt,?,i,i
CCN1CCN(C2=C(NS(=O)(=O)c3ccccc3)C(=O)c3ccccc3C2=O)CC1,nt,nt,11µM,nt,nt,-62
CC(C)C(CCNC1CCN(C)CC1)c1ccc(Cl)cc1 (centres undefined),nt,nt,1.4µM,nt,nt,-99
O=C(NC(=S)Nc1cc(-c2nc3ccccc3[nH]2)ccc1Cl)c1ccc2c(c1)OCO2,i,i,?,i,?,-75.6
CC(C)(CNC(=O)c1cnn(-c2nccc(-c3ccccc3F)n2)c1C1CC1)N1CCOCC1,i,nt,nt,i,nt,nt
O=C(c1ccc2nc[nH]c2c1)N1CCN(c2cccc(C(F)(F)F)c2)CC1,i,i,?,i,?,i
Cc1ccc(NC(=O)CSc2nc3ccc(NC(=O)c4ccco4)cc3s2)cc1,i,i,nt,i,i,-62
CCN(CC)CCCNc1sc(S(=O)(=O)c2ccccc2)nc1S(=O)(=O)c1ccc(Cl)cc1,i,?,nt,i,i,-75
COc1ccc(CN(C2CCCCC2C)S(=O)(=O)c2ccc(S(=O)(=O)N(C)C)cc2)cc1OC (centres undefined),i,?,i,i,?,-79
COc1cc(OC)c(NC(=O)C(Cc2ccccc2)NS(=O)(=O)c2cccc3nsnc23)cc1Cl (centres undefined),i,i,nt,i,i,i
C=CCOC1=CS(=O)(=O)N(Cc2ccc(Br)cc2)c2ccc(Br)cc21,?,nt,20µM,i,nt,i
O=c1c2ccccc2cnn1CCOc1ccccc1,i,2.06µM,i,i,0.282µM,-87.5
C[C@H](CC[C@@H]1OC1(C)C)C1CC[C@H]2[C@@H]3CC=C4C[C@@H](O)CC[C@]4(C)[C@H]3CC[C@]12C (some centres undefined),i,nt,nt,i,nt,nt
Cc1cc(S(=O)(=O)NCc2ccccc2)ccc1OCC(=O)Nc1cccc([N+](=O)[O-])c1,?,11.6µM,?,?,?,i
COc1ccc2c(c1)[C@@H](NCc1ccccn1)[C@H](C)[C@@H](c1ccccc1)N2C(=O)NC(C)C,nt,nt,nt,nt,nt,i
C#CCOCCOCCOCCNc1nc(N2CCN(C(=O)CCCCCCCCCCNC(=O)Cn3cc(C[C@@H](C)O)nn3)CC2)nc(N2CCN(C(=O)CCCCCCCCCCNC(=O)[C@H](CO)n3cc(CCCSC)nn3)CC2)n1,i,nt,i,?,nt,-85
Cc1cc([N+](=O)[O-])c(C)cc1-c1ccc(/C=N/n2cnnc2)o1,i,i,i,i,i,i
O=C(Nc1ccc(-c2nc3ccccc3o2)c(O)c1)c1cc(-n2cnnc2)ccc1Cl,nt,?,11.2µM,nt,i,-94.5
Cc1occc1C(=O)NCCN1Cc2ccccc2OC(c2ccccc2F)C1 (centres undefined),i,nt,nt,i,nt,nt
O=C(Nc1cccc(C(=O)O)c1)Nc1ccc2c(c1)OCO2,i,?,i,i,0.32µM,i
CC(C)(C)C1CCc2c(sc(NC(=O)C3CCCO3)c2C(N)=O)C1 (centres undefined),?,?,?,?,18µM,?
CCOC(=O)c1cccc(NC(=O)CC2C(=O)N(c3ccc(OC)cc3)C(=O)N2C2CCCC2)c1 (centres undefined),i,nt,nt,i,i,i
SMILES,Vaccinia mCherry,MARV entry inh,HCV inh,Vaccinia Venus,Lassa entry inh,HCMV antiviral
Cc1ccc2nc(-c3ccc(NC(=O)COC(=O)c4cncc(Br)c4)cc3)sc2c1,i,?,i,i,?,i
COc1ccc(C(=O)Nc2ccc3c(c2)CCCN3S(=O)(=O)c2ccc(C)cc2)c(OC)c1,i,nt,nt,i,i,i
C=CCNC(=S)Nc1ccc(OC(F)F)c(Cl)c1,i,i,11µM,i,?,?
COc1ccc(CNC(=O)C(C)n2ccc3cc(S(=O)(=O)N4CCCC4)ccc32)cc1OC (centres undefined),i,nt,nt,i,i,i
C=Cc1ccc(COc2ccc3oc(-c4ccccc4)c(C(=O)OCC)c3c2)cc1,i,i,nt,i,i,i
CCN(CC)CCn1c2c(c(SCC(=O)Nc3ccc(C(C)C)cc3)nc1=O)CCCC2,i,i,14µM,i,i,i
COc1ccc(NC(=O)CC2SC(N3CCCC3)=NC2=O)cc1Cl (centres undefined),nt,nt,i,nt,nt,i

# Screens as filed in PubChem.
